The text below walks through data of PubChem BioAssay.

The subject of test [1] is Plasmodium falciparum Sir2 (PF13_0152, Sir2A). Nature of the test: pfSir2 binders on small-molecule microarrays, primary screen, biochemical, small-molecule microarray, 635 nm fluorescence (AID 1098).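 Note: score merges spot fluorescence intensity with its signal-to-noise ratio.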 The conditions noted are these: small-molecule microarray binding, fluorescence 635 nm; higher = more signal.
The nature of test [2]: small-molecule microarray binders of probe aDKK1, primary screen, biochemical, biotinylated probe, 635/667 nm fluorescence (AID 1099).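 Note: score merges 667nm spot fluorescence with signal to noise across triplicate slides; reference of the scale not given here.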 The following applies: higher = more signal.
A short description of test [3]: small-molecule microarray binders of probe aCHRDL2, primary screen, biochemical, biotinylated probe, 635/667 nm fluorescence (AID 1100). The conditions noted are these: higher = more signal.
Test [4] in a line: splicing luciferase reporter signal modulators, primary screen, spliceosome inhibition project, cell-based, HEK293, splice +/- reporter (AID 1101).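 Note: HEK293 cells carrying a splicing-competent luciferase reporter gene; test concentration not given here.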 The conditions noted are these: luminescence, 24 h, higher = more signal, called active from +8 up or from −8 down. Background: In a reporter assay the amount or activity of a reporter protein is the signal.
Test [5] has as its target Fibroblast growth factor 10 (Homo sapiens) (UniProt O15520). Nature of the test: FGF10 binders on small-molecule microarrays, primary screen, biochemical, small-molecule microarray, 635 nm fluorescence (AID 1102). The following applies: FGF10 binding, fluorescence 635 nm, higher = more signal.
For test [6], the system named is glycogen synthase kinase-3 (GSK3A per assay name; protocol says GSK3B). Briefly: GSK3 binders on small-molecule microarrays, primary screen, biochemical, small-molecule microarray, 635 nm fluorescence, GSK3A (AID 1103). Note: the record names both GSK3A and GSK3B. The conditions noted are these: small-molecule microarray binding, fluorescence 635 nm; higher = more signal.
The target in test [7] is Epidermal growth factor receptor (Homo sapiens) (UniProt P00533). Nature of the test: EGFR binders on small-molecule microarrays, primary screen, biochemical, small-molecule microarray, 635 nm fluorescence (AID 1104).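 Note: score merges 667 nm emission intensity with spot signal to noise over triplicate slides.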 The conditions noted are these: EGFR binding, higher = more signal.
The target in test [8] is Follistatin-related protein 3 (Homo sapiens) (UniProt O95633). Nature of the test: FSTL3 binders on small-molecule microarrays, primary screen, biochemical, small-molecule microarray, 635 nm fluorescence (AID 1105).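 Note: score merges emission near 667 nm and signal to noise per printed spot across three slides.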 The conditions noted are these: FSTL3 binding, higher = more signal.
In test [9] the target is Dickkopf-related protein 1 (Homo sapiens) (UniProt O94907). Briefly: DKK1 binders on small-molecule microarrays, primary screen, biochemical, small-molecule microarray, 635 nm fluorescence scan (AID 1106).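 Note: score merges emission near 667 nm with signal to noise over three replicate slides.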 The conditions noted are these: DKK1 binding, higher = more signal.
Test [10] deals with Inhibin beta A chain (activin A). Briefly: INHBA (activin A) binders on microarrays, primary screen, biochemical, small-molecule microarray, 635 nm fluorescence scan (AID 1107).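 Note: mouse activin A protein probed at 4.33 µg/mL on printed slides; score merges bound-protein fluorescence near 667 nm with spot signal-to-noise.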 The conditions noted are these: small-molecule microarray binding, higher = more signal.

The source made the active and inactive calls.

Sequence of Epidermal growth factor receptor (Homo sapiens) (P00533 whole entry, looked up): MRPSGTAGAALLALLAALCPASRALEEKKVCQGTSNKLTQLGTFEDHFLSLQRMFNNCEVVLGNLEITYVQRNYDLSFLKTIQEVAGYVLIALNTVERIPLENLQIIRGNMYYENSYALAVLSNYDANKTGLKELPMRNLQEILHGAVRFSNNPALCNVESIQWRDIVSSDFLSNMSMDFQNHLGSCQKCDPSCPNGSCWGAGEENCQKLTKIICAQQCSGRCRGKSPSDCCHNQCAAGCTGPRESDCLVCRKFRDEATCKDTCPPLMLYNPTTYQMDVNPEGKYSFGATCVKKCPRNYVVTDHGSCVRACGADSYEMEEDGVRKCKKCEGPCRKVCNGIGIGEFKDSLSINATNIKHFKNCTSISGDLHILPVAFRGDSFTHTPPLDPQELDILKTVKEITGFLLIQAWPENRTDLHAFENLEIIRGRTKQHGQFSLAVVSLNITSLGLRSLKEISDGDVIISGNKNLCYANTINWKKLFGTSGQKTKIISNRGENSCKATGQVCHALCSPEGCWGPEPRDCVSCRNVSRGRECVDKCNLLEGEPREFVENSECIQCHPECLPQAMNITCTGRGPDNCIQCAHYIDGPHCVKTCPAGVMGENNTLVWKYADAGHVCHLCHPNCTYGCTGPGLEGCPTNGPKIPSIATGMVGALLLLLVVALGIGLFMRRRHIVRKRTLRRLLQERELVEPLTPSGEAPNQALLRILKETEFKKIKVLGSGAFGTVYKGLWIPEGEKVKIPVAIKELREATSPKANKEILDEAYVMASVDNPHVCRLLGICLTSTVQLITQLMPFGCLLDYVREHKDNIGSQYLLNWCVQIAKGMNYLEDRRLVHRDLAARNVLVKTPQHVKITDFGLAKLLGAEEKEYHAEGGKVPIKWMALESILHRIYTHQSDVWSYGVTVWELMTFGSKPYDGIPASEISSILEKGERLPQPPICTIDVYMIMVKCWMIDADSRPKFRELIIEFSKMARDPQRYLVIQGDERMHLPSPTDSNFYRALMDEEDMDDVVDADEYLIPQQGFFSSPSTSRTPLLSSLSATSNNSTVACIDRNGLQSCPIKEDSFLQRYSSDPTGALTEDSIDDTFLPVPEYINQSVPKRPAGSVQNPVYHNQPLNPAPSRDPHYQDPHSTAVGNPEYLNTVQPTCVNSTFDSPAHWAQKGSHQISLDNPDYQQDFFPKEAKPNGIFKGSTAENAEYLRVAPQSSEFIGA
Sequence of Follistatin-related protein 3 (Homo sapiens) (O95633 whole entry, looked up): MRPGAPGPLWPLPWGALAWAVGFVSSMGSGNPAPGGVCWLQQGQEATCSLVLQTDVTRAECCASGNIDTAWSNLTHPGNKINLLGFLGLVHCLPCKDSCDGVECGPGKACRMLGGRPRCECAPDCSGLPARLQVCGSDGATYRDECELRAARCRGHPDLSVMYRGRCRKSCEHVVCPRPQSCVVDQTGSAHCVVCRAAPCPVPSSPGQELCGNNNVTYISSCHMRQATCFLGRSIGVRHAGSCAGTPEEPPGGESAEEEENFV
Sequence of Fibroblast growth factor 10 (Homo sapiens) (O15520 whole entry, looked up): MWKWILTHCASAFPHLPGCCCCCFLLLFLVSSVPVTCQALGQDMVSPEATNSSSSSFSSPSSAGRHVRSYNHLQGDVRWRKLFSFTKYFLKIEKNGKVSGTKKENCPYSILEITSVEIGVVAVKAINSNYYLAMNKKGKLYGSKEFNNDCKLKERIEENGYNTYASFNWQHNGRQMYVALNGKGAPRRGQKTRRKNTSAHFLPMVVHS
Sequence of Dickkopf-related protein 1 (Homo sapiens) (O94907 whole entry, looked up): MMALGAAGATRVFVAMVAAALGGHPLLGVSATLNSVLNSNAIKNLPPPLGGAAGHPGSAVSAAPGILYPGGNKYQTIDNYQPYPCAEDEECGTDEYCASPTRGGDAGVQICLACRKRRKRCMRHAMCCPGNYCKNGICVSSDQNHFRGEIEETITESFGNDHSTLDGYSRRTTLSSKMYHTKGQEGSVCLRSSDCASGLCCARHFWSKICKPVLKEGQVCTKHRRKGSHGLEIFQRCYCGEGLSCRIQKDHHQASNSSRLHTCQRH

Take `COC(=O)[C@@]1(Cc2ccc(OC)cc2)[C@H]2c3cc(C(=O)N4CCCC4)n(Cc4ccccc4)c3C[C@H]2CN1C(=O)c1ccccc1`: the composite z-score in [1] stood at 0.93; in test [2], 2.64; in test [3], 1.31; in test [5] it was 1.31; in [6] it was 0.472; in test [7], 0.801. Besides, the results for the composite z-score in test [8], in [9] and in [10] were 0.413, -0.505 and 0.651, respectively. The z-score in [4] was -1.16 (inactive).
For `O=C1OCCC/C=C\[C@H]2OC34C=CCN(Cn5nnc6ccccc65)C(=O)[C@H]3N(CCO)C(=O)[C@@H]4C12` (stereo not given in full), the composite z-score in test [1] is 1.31; in test [2], -0.316; in test [3], 0.292; in test [5], -0.468; in test [6] it was -0.963; in [7], -0.898. Besides, the composite z-score in [8] is -1.41; in test [9], -1.14; in [10] it was -0.171. In addition, the z-score in test [4] is -1.48 (inactive).
`COc1ccc(CCNC(=O)[C@@H]2c3ccccc3C(=O)N(C3Cc4ccccc4C3)[C@H]2c2ccc(CO)cc2)cc1`: the composite z-score is 0.613 in test [1]; -0.124 in test [2]; 0.857 in [3]; 0.0846 in test [5]; 0.316 in test [6]; -0.19 in test [7]. Also, the composite z-score in [8] is 0.0595; in test [9], -0.337; in test [10], 0.832. The z-score in test [4] is 0.54 (inactive).
Consider `CCOC(=O)C1=CCC(c2ccccc2)N(S(=O)(=O)CC[Si](C)(C)C)C1` (stereo not given), for which the composite z-score in test [1] was -0.285; in test [2], -0.264; in test [3] it was -0.534; in test [5], -0.887; in test [6], -0.157; in test [7], -0.458. Moreover, the composite z-score in [8] was -0.736; in test [9], -0.214; in [10] it was 1.24. For the same molecule, the z-score in [4] was 0.191 (inactive).
Take `O=C1NC(=O)C2C1C=CC(C(O)Cc1ccccc1)N2Nc1ccc(Cl)cc1Cl` (stereo not given): the composite z-score is 1.2 in [1]; 0.931 in test [2]; 1.09 in test [3]; 0.175 in [5]; -0.0984 in [6]; -0.854 in test [7]. For the same molecule, the composite z-score was 0.236 in test [8], -1.18 in test [9] and 1.07 in test [10]. The z-score in test [4] is 1.8 (inactive).
Take `COC(=O)C=C(CC(O)c1cccc(Cl)c1)OC` (stereo not given): the composite z-score is -0.02 in [1]; 1.5 in [2]; 0.48 in test [3]; 0.182 in [5]; -0.134 in test [6]; -0.485 in [7]. In addition, the composite z-score is -0.374 in test [8], -0.186 in test [9] and 1.14 in test [10]. Further, in test [4], the z-score was -1.12 (inactive).
Turning to `COCCOC(=O)N1C(=O)[C@@]2(c3cc(C#CCCO)ccc31)[C@H](C(=O)N1CCc3cc(OC)c(OC)cc3C1)[C@H]1C(=O)O[C@H](c3ccccc3)[C@H](c3ccccc3)N1[C@@H]2c1ccc(O)cc1`, the composite z-score in test [1] worked out at 1.58; in [2], 0.0869; in test [3], 0.43; in test [5], 1.06; in test [6], 1.29; in test [7], 0.413. Besides, the composite z-score is 0.81 in [8], 0.547 in [9] and -0.132 in [10]. Besides, the z-score in test [4] was -0.341 (inactive).
`COc1ccc(CCNC(=O)[C@@]2(C)c3ccccc3C(=O)N(Cc3cc(F)cc(C(F)(F)F)c3)[C@H]2c2ccc(CO)cc2)cc1`: the composite z-score in test [1] was 1.59; in test [2], 0.362; in test [3] it was 0.875; in test [5] it was 0.512; in test [6], -0.596; in test [7], -0.244. Besides, the composite z-score in test [8] was -0.972; in test [9] it was -0.434; in test [10], -0.0094. For the same molecule, in [4], the z-score was -1.23 (inactive).
For the molecule `COc1ccc(C(O)C2C=CC3C(=O)N(c4ccccc4)C(=O)C3N2Nc2ccc(C(C)C)cc2)cc1OCc1ccccc1` (stereo not given), the composite z-score worked out at 1.5 in test [1]; 1.17 in [2]; 1.27 in test [3]; 0.889 in test [5]; 1.27 in test [6]; 0.207 in test [7]. For the same molecule, the composite z-score was 1.29 in test [8], -0.213 in test [9] and 0.521 in [10]. In test [4], the z-score is -0.00529 (inactive).
Turning to `C=CCN(Cc1ccccc1)C(=O)C(c1cccs1)N(CCOCCO)C(=O)/C=C\C(=O)O` (stereo not given), the composite z-score in test [1] is 0.342; in test [2] it was 0.179; in [3], 0.251; in test [5], -2.23; in [6], -0.869; in test [7] it was -2.04. Further, the composite z-score in test [8] is -1.27; in [9], -2.6; in [10] it was -2.43. Moreover, the z-score in test [4] is -1.62 (inactive).
With `C=CC[C@]1(C(=O)N2CCCCC2)N=C(c2ccc(OCCCO)cc2)O[C@H]1c1ccccc1`, the composite z-score came to 1.25 in [1]; 1.16 in test [2]; 1.11 in test [3]; 0.228 in [5]; 1.3 in test [6]; 0.0792 in [7]. The composite z-score in [8] is -0.0013; in [9] it was 0.191; in test [10], 1.11. The z-score in test [4] is -0.0569 (inactive).
Regarding `CC(C)(C)OC(=O)CC[C@]12N=C(c3ccc(OCCCO)cc3)O[C@H]1c1ccccc1N(CCS(=O)(=O)c1ccccc1)C2=O`, the composite z-score in [1] was 1.17; in test [2] it was 0.438; in test [3], 0.52; in [5], 0.905; in test [6] it was 1.23; in test [7], 0.545. Moreover, the composite z-score in test [8] turned out to be 0.975; in test [9] it was 0.445; in test [10] it was 0.924. The z-score in [4] was 0.0112 (inactive).
For the molecule `COCCOC(=O)N1C(=O)[C@@]2(c3cc(C#Cc4ccc(OC)cc4)ccc31)[C@H](c1ccc(O)cc1)N1[C@H](c3ccccc3)[C@H](c3ccccc3)OC(=O)[C@H]1[C@@H]2C(=O)NC[C@H](O)c1ccccc1`, the composite z-score in test [1] was 1.47; in test [2], -0.0755; in test [3], -0.378; in test [5], 1.42; in test [6], 1.31; in test [7], 0.769. Further, the figures for the composite z-score in test [8], in [9] and in [10] were 1.4, 0.811 and 0.113, respectively. Further, in test [4], the z-score was -1.68 (inactive).
As to `COc1cc(CO)cc(I)c1O[C@H]1C=C(C(=O)NCCO)C[C@@H](N(CCN2CCOCC2)C(=O)C2CCOC2)[C@@H]1O` (stereo not given in full), the composite z-score is 0.505 in test [1]; -0.424 in test [2]; -0.544 in test [3]; 1.29 in [5]; 0.437 in test [6]; -0.0432 in test [7]. Also, the figures for the composite z-score in test [8], in test [9] and in test [10] were 0.742, 0.507 and -0.584, respectively. Moreover, the z-score in test [4] was -0.145 (inactive).
